What was measured:
Assay in all cases: PBM binding z-score (relative to random genomic background probes); higher = stronger binding; sequences stand for … in GC…GCGATTGACAGCGTAGAATGAAGG
[1] = tested on: FXR:RXRa (NR concentration 270 nM, RXRa partner concentration 90 nM)
In short: (§1)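 Custom Agilent 4×180K protein-binding microarrays carried double-stranded probes, each with a 34-nt variable region. These regions held direct-repeat seeds, single-nucleotide variants, half-site ablations and random human genomic background sequences. Ligand-free nuclear receptor dimers were incubated on the arrays for 1 h, antibodies against each partner (one per run) detected binding, and scanned fluorescence was regression-normalized. Binding z-scores take the random background probes as reference.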

[2] = tested on: LXRa:RXRa (NR concentration 270 nM, RXRa partner concentration 90 nM)
In short: as §1

[3] = tested on: LXRa homodimer (NR concentration 270 nM)
In short: as §1

[4] = tested on: LXRb:RXRa (NR concentration 270 nM, RXRa partner concentration 90 nM)
In short: as §1

[5] = tested on: LXRb homodimer (NR concentration 270 nM)
In short: as §1

[6] = tested on: PPARa:RXRa (NR concentration 270 nM, RXRa partner concentration 90 nM)
In short: as §1

[7] = tested on: PPARg:RXRa 270nM:90nM, anti-RXR (NR concentration 270 nM, RXRa partner concentration 90 nM)
In short: as §1

[8] = tested on: PPARg:RXRa 30nM:10nM, anti-RXR (NR concentration 30 nM, RXRa partner concentration 10 nM)
In short: as §1

[9] = tested on: PPARg:RXRa 90nM:30nM, anti-RXR (NR concentration 90 nM, RXRa partner concentration 30 nM)
In short: as §1

[10] = tested on: PPARg:RXRa (NR concentration 180 nM, RXRa partner concentration 90 nM)
In short: as §1

| Sequence | PBM binding z-score [1] | PBM binding z-score [2] | PBM binding z-score [3] | PBM binding z-score [4] | PBM binding z-score [5] | PBM binding z-score [6] | PBM binding z-score [7] | PBM binding z-score [8] | PBM binding z-score [9] | PBM binding z-score [10] |
| --- | --- | --- | --- | --- | --- | --- | --- | --- | --- | --- |
| ACTCGGAGGACAGAGGTCAGAGCTACGCCAGTGA | 2.85 | 3.27 | 0.56 | 2.62 | -0.0333 | 3.83 | 4.96 | 2.62 | 4.8 | – |
| CGAACTAGGTCAAAGGCCAGTGAAAGGCGACGTA | 4.37 | 2.92 | -0.479 | 1.81 | -0.821 | 5.83 | 9.43 | 9.62 | 10.3 | – |
| CAAACTAGGTCACGAAAGGTCAAAATCGAATGAC | 7.3 | 8.11 | 7.47 | 7.37 | 2.57 | 6.41 | 8.29 | 6.67 | 8.42 | – |
| TCATATAGGTAATCAGGTGAAAGTCCGTAAGTTA | 1.07 | 0.945 | 0.314 | 0.96 | 0.374 | 2.68 | 4.24 | 4.28 | 4.2 | – |
| CGAACTAGGTCCTTGACAGGACAGTGAATAGTAA | -0.28 | -0.522 | 0.156 | -0.566 | -0.907 | 0.107 | 0.252 | -0.201 | -0.145 | – |
| CGTCCAAGGTCAAAGGTCACTGAAGAGATGACGG | 8.77 | 7.26 | 4.53 | 7.05 | 2.19 | 7.23 | 9.43 | 11 | 11.1 | – |
| ATACGTAGGTTATCGGGTCATTCAGTTTGCGCAT | 3.01 | 3.2 | 1.41 | 2.88 | 1.18 | 3.58 | 3.39 | 0.883 | 2.46 | – |
| CAAAGTAGGTCACGAAAGGTCAAAGTCGAATGAC | 7.64 | 8.17 | 8.05 | 7.39 | 2.7 | 6.63 | 8.58 | 7.11 | 8.91 | – |
| TAGCCTAGGTGATTGGGCCAGTATAGTACGCATC | -0.581 | -0.692 | -0.293 | -0.59 | -0.51 | -0.146 | -0.141 | -0.21 | -0.578 | – |
| TCTAGTTGGTCACGGAGGTCACACGCGACGGGTA | 3.47 | 3.74 | 2.9 | 3.14 | 0.904 | 3.95 | 4.08 | 3.3 | 3.9 | – |
| TTATCAAGGTGAAAGGTCGTTGATGCACGCCTTG | 3.92 | 3.41 | 0.476 | 2.84 | 0.104 | 5.86 | 9.22 | 9.21 | 11 | – |
| AGTCAAAGTTCAGGACGAGATAACGTAAAGCACG | 3.4 | 3.72 | 1.12 | 1.81 | 0.41 | 3.28 | 4.8 | 2.31 | 3.71 | – |
| CTAACTAGGTCACCGGAAGGTCAAAGTCCGCATG | 6.39 | 6.17 | 5.51 | 5.57 | 1.15 | 6.52 | 8.19 | 6.41 | 7.67 | – |
| CCTAGTGGGCCAAAGGTCATTGATTCCAATGCTC | 5.47 | 5.18 | 3.76 | 5.23 | 0.768 | 6.76 | 10.7 | 13.5 | 12.9 | – |
| ATATGTAGGTCATCGGGTCATTCAGTTTGCGCAT | 6.61 | 5.82 | 4.84 | 4.74 | 1.76 | 6.46 | 8.12 | 6.72 | 8.81 | – |
| TTAACAAGGTGAAAGGTCGTTGATGCACGCCTTG | 3.99 | 3.48 | 0.202 | 2.81 | -0.19 | 6 | 8.81 | 9.66 | 9.79 | – |
| CCTTACGGGTCAGGAGGTTATAGCACGACGAGCG | 4.11 | 3 | 0.272 | 2.52 | -0.12 | 4.49 | 4.07 | 1.19 | 2.57 | – |
| AGAATGGGGTTAAGATCAGGGAAACAGAATACAT | 4.23 | 3.54 | 0.59 | 4.19 | 2.1 | 5.62 | 4.5 | 2.12 | 3.37 | – |
| CGTCCAAGGTCAGAGAGGTCAGTGACTGCCGAGT | 6.33 | 5.11 | 3.23 | 4.11 | 0.108 | 4.74 | 4.2 | 1 | 2.64 | – |
| AGTAAAAGTTCACTAGGTAACGTAAGATTCAGCT | 4.14 | 4.44 | 3.1 | 2.6 | 1.17 | 4.32 | 5 | 2.09 | 4.23 | – |
| ACTAGCAGGCCAAAGGTCACTCAAGATTAGTCCG | 4.72 | 4.93 | 2.36 | 4.8 | 0.456 | 6.05 | 8.65 | 8.65 | 9.39 | – |
| CAAACTAGGTCACGAGGTCAAAGTCCGCTTCCCG | 7.24 | 6 | 5.08 | 5.41 | 1.09 | 6.85 | 8.27 | 7.29 | 8.74 | – |
| CTAACTAGGTCACAGAGGTCAAAGTCCGTGCGTA | 7.38 | 6.55 | 7.37 | 6.19 | 2.21 | 6.62 | 8.54 | 7.16 | 9.04 | – |
| TAGCCTAGGTCATGGGCCTGTATACCACGCGAAC | 4.51 | 3.39 | 0.196 | 2.64 | -0.604 | 4.12 | 3.29 | 0.751 | 2.07 | – |

| Sequence | PBM binding z-score [1] | PBM binding z-score [2] | PBM binding z-score [3] | PBM binding z-score [4] | PBM binding z-score [5] | PBM binding z-score [6] | PBM binding z-score [7] | PBM binding z-score [8] | PBM binding z-score [9] | PBM binding z-score [10] |
| --- | --- | --- | --- | --- | --- | --- | --- | --- | --- | --- |
| CAAACTAGGTCAAGAGGTCAAAGGCCGCTTCCCG | 7.41 | 6.17 | 5.69 | 5.21 | 1.49 | 6.45 | 8.47 | 7.55 | 9.13 | – |
| ACTCGGAGGGCAAAGGTCAGAGCTACGCCAGTGA | 5.79 | 5.11 | 1.08 | 4.14 | -0.447 | 6.1 | 8.48 | 8.91 | 9.51 | – |
| CCAGACAGGTGAAAGGTAACTCCGTCTGGTACGC | 0.568 | 0.648 | -0.506 | 0.857 | -0.698 | 3.32 | 5.65 | 3.94 | 5.52 | – |
| CCTTACGGGTCTAGGTTATAGCACGGGTGGTACG | -0.122 | -0.0116 | 0.0619 | -0.517 | -0.281 | 0.0671 | -0.00243 | -0.428 | -0.39 | – |
| TCATATAGGTTAAGGTGAAAGTCGAACGATATGA | 2.27 | 1.59 | 0.00535 | 1.55 | 0.204 | 3.44 | 4.61 | 4.32 | 4.87 | – |
| CATACAGGGTCATCTAGGCCAGAGTAGGGACGGC | 6.67 | 4.77 | 0.311 | 3.7 | 0.71 | 5.58 | 5.22 | 2.16 | 4.02 | – |
| TTACCAAGGTAAAAGGTCGTTGATGCACGCCTTG | 2.52 | 2.49 | 0.274 | 2.25 | 0.0385 | 4.46 | 6.8 | 5.65 | 6.87 | – |
| ATATGTAGGTTAGCTGGGGTCATTCCGACTAGGC | 4.03 | 5.97 | 3.23 | 4.79 | 1.3 | 5.14 | 5.12 | 2.35 | 4.36 | – |
| CCTAGCAGACCAATCTGGGTCACTCAAGGCTTGA | 0.219 | 0.374 | -0.629 | 0.514 | -1.09 | – | 2.09 | 0.195 | 1.21 | 1.8 |
| CCTGCTAGGTCAAGGGTCAGCTAAAGCAGCTCGC | 6.02 | 4.62 | 0.429 | 3.85 | -0.198 | 5.91 | 8.48 | 7.78 | 9.4 | – |
| GATTCAGGGTCAGCTAGAGGCCAGAGTATGGAAA | 5.24 | 3.64 | -0.0707 | 3.25 | -0.355 | 5.13 | 4.14 | 1.13 | 3.05 | – |
| CGGACTGGGGCAAAGGTTACCATACTCAGTACGA | 1.68 | 1.67 | -0.108 | 2.34 | -0.125 | 6.02 | 9.26 | 9.67 | 11.7 | – |
| CCTGCTAGGACAATGGTCAGCTAAAGCAGCTCGC | -0.67 | -0.803 | -0.499 | -0.869 | -1.1 | -0.776 | 1.2 | -0.505 | 0.711 | – |
| CCTAGTTGGTCAGGAGGTCCCACACCGGATATGA | 0.0406 | -0.213 | 0.429 | -0.248 | 0.251 | -0.0736 | 0.194 | -0.0977 | -0.144 | – |
| CGTCCAAGGTCAGCAGGTGAGTGAAAGCGACGTG | 5.14 | 3.02 | -0.383 | 2.08 | -0.689 | 4.13 | 3.7 | 0.511 | 2.24 | – |
| AGTCAAAGTTCATCTGGGTAACGTAAGATATGCT | 6.32 | 6.01 | 5.7 | 4.05 | 1.69 | 4.98 | 6.09 | 3.73 | 5.62 | – |
| TAGCCTCGGTCATTGGGCCAGTATAGTACGCATC | 0.733 | 0.704 | 0.605 | 0.0326 | -0.0168 | – | 0.0656 | -0.712 | -0.209 | 0.597 |
| ACCAGCAGGCCAAGGGTCACTCAAGATTAGTCCG | 2.48 | 2.71 | -0.066 | 2.55 | -0.909 | – | 6.19 | 4.57 | 5.83 | 6.25 |
| CCTACTGGGCCATTGAGAGGTCATTGATCATATG | 1.94 | 3.79 | 6.21 | 3.34 | 0.0421 | – | 2.82 | 0.314 | 1.68 | 1.83 |
| AAATGTAGGTTAAGGGTCATTCAGGTTGGTTCGC | 5.31 | 4.71 | 3.07 | 4.53 | 1.39 | – | 9.63 | 10.5 | 10.8 | 11.7 |
| CGTCCAACGTCAAGGTCAGTGAAAGAGACTCGAA | 1.22 | 1.12 | -0.198 | 1.28 | -0.439 | 2.04 | 0.216 | -0.429 | -0.211 | – |
| CCTTACAGGTCACGAGGTTATAGCACGACGAGCG | 7.41 | 5.59 | 2.37 | 4.42 | 0.788 | – | 6.56 | 3.71 | 5.37 | 7.55 |
| ATATGTAGGTTAAGGGTCATGCAGGTTGGTTCGC | 4.83 | 4.77 | 2.17 | 4.13 | 1.3 | 6.71 | 10.2 | 10.9 | 11.9 | – |
| CAAACTAGGTCAAGGGGTCAAAGTCCGCTTCCCG | 7.14 | 6.22 | 3.83 | 6.08 | 1.17 | 6.9 | 8.96 | 8.47 | 9.27 | – |
